Test [1] deals with DNA dC->dU-editing enzyme APOBEC-3G (Homo sapiens) (UniProt Q9HC16). Nature of the test: qHTS for inhibitors of Vif-A3G interactions: Validation (AID 588379; active means well fitted curve in the direction sought with a large enough effect; an effect the other way counts as inactive or inconclusive; further: 0% is about no effect). The following applies: Vif-A3G protein interaction assay; series mostly up to 46.1 µM. The procedure, abridged:
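Yellow fluorescence (Ex 488, Em 500-530) of Vif-coexpressing HeLa A3G-eYFP cells, scanned by Acumen cytometer, reports blocked A3G degradation. Cells plated at 700/well overnight at 37 deg C before compound addition, then a further overnight compound incubation at 37 deg C.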
In general terms: In qHTS, concentration-response curves come from the screen itself.

Test [2] addresses Estrogen receptor (Homo sapiens) (UniProt P03372). Description: qHTS assay for small molecule agonists of estrogen receptor alpha signaling (AID 588514). Further: nearly all actives have a fitted effect of over 70% in size. Further: potency means the concentration at half of the fitted maximal effect.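 On activation: 0% = vehicle only and 100% = reference agonist.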 To be noted: ER-alpha-UAS-bla HEK293, beta-lactamase ratio, 18 h; series mostly up to 76.8 µM. The procedure, abridged: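 Efficacy is expressed against 20 nM 17-beta-estradiol (100%) and DMSO basal (0%); EC50 from Hill equation. Assay: beta-lactamase reporter in ER-alpha-UAS-bla HEK 293 cells, 18 h compound incubation, CCF4 detection.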

Test [3] deals with Androgen receptor (Homo sapiens) (UniProt P10275). Description: qHTS assay for small molecule antagonists of androgen receptor signaling (AID 588516; active means well fitted curve in the direction sought with a large enough effect in the signal ratio, with a control signal flat, not every such curve was filed as active; the % refers to the signal ratio; further: potency means the concentration at half of the fitted maximal effect). To be noted: AR-UAS-bla HEK293, beta-lactamase ratio, antagonist mode, 16 h; series mostly up to 76.8 µM. The essentials:
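Cells were plated and incubated 5 h, compounds added in titration, then R1881 (10 nM final) as agonist. After 16 h at 37 C, CCF4 substrate was loaded for 2 h at room temperature and fluorescence measured.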

Test [4] concerns the target Glucocorticoid receptor (Homo sapiens) (UniProt P04150). Description: qHTS assay for small molecule agonists of glucocorticoid receptor signaling (AID 588532; active means well fitted curve in the direction sought with a large enough effect in the signal ratio, with a control signal flat; the % refers to the signal ratio;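 further: 100% = dexamethasone at 0.1 µM and 0% = DMSO only wells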). The following applies: HeLa MMTV-bla, beta-lactamase ratio, agonist, 18 h; stronger effect = higher value; percent of dexamethasone control, DMSO zero. The essentials:
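Agonist-mode qHTS: GRE-driven beta-lactamase in HeLa cells exposed 18 h to titrated compounds (up to 92 uM), then CCF4 ratio read after 2 h at RT; Hill-fitted EC50, efficacy relative to 0.1 uM dexamethasone.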

Test [5] shares this target. Description: qHTS assay for small molecule antagonists of glucocorticoid receptor signaling (AID 588533; active means well fitted inhibition curve with a large enough effect in the signal ratio, with a control signal flat, not every such curve was filed as active; the % refers to the signal ratio;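 further: cells stimulated with 2 nM dexamethasone as agonist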; further: potency means the concentration at half of the fitted maximal effect). To be noted: HeLa MMTV-bla, GRE beta-lactamase ratio, antagonist mode, 18 h; series mostly up to 76.8 µM. The procedure, abridged:
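Antagonist-mode qHTS: compound titrations added to GRE-bla HeLa cells, then dexamethasone 2 nM final; 18 h, 37 C. CCF4 FRET fluorescence normalized to dexamethasone and DMSO; IC50 from Hill fit.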

A short description of test [6]: qHTS assay for small molecule antagonists of peroxisome proliferator-activated receptor delta signaling (AID 588535; active means well fitted inhibition curve with a large enough effect in the signal ratio, with a control signal flat, not every such curve was filed as active; the % refers to the signal ratio;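 on max response: cells co-treated with a PPAR-delta agonist as stimulator during compound exposure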). The following applies: HEK293T PPARd-UAS-bla, beta-lactamase FRET ratio, 18 h; 460 nm channel. The procedure, abridged:
(§1)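 Titrations were run on PPAR-delta-UAS-bla HEK293T cells in charcoal/dextran-stripped serum, incubated 18 h at 37 C. CCF4 fluorescence (460/530 nm) after 2 h RT; Hill equation yields IC50 and maximal response.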

Test [7] addresses Peroxisome proliferator-activated receptor delta (Homo sapiens) (UniProt Q03181). Described as above. To be noted: HEK293T PPARd-UAS-bla, beta-lactamase FRET ratio, 18 h; series mostly up to 76.7 µM. The essentials:
as §1

Test [8] is described as follows: qHTS assay for small molecule agonists of retinoid X receptor alpha signaling (AID 588544). The following applies: HEK293T RXRa-UAS-bla, beta-lactamase reporter, 18 h; 530 nm emission.
Test [9] addresses Retinoic acid receptor RXR-alpha (Homo sapiens) (UniProt P19793). The test is described as above. To be noted: HEK293T RXRa-UAS-bla, beta-lactamase reporter, 18 h; series mostly up to 76.7 µM.
The target of test [10] is Thyroid hormone receptor beta (Homo sapiens) (UniProt P10828). Nature of the test: qHTS assay for small molecule agonists of thyroid hormone receptor beta signaling (AID 588545).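 Further: 0% = DMSO only and 100% = 10 nM T3.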 The following applies: TR-UAS-bla GripTite HEK 293, beta-lactamase ratio, agonist mode, 18 h, percent of T3 response, DMSO as zero; series mostly up to 76.7 µM. The essentials: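 Compounds were tested as agonists in TR-UAS-bla-GripTite HEK 293 cells. After 18 hrs at 37 C, CCF4 substrate was added and fluorescence read after 2 hrs at room temperature.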
Thyroid hormone receptor beta (Homo sapiens), sequence (P10828 whole entry, looked up): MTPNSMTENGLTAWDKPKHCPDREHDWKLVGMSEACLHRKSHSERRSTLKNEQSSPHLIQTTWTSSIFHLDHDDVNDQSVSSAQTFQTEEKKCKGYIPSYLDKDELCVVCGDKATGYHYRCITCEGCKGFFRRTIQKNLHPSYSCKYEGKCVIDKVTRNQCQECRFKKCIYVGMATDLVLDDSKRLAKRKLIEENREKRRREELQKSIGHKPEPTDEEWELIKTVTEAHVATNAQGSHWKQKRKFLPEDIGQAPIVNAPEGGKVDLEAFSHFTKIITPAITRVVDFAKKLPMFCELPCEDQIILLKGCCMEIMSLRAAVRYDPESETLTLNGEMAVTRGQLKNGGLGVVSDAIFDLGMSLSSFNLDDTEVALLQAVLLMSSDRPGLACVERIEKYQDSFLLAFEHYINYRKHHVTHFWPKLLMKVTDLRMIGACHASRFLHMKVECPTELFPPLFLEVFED

A short description of test [11]: qHTS assay for small molecule antagonists of retinoid X receptor alpha signaling (AID 588546; active means well fitted inhibition curve with a large enough effect in the signal ratio, with a control signal flat, not every such curve was filed as active; the % refers to the signal ratio; further: potency means the concentration at half of the fitted maximal effect;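 on max response: cells stimulated with 9-cis-retinoic acid as agonist; on the % scale 0 is the no-effect control and ±100 the full control effect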). To be noted: HEK293T RXRa-UAS-bla, beta-lactamase ratio, antagonist mode; measured here: W530 green channel, cytotoxicity proxy. The procedure, abridged: (§2)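 Beta-lactamase reporter inhibition, read as CCF4 fluorescence ratio (ex 405, em 460/530 nm) after 2 h at RT. HEK293T UAS-bla cells, 2500/well, were stimulated with 9-cis-RA at 500 or 100 nM final alongside test compound for 18 h at 37 C.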

Test [12] has as its target Retinoic acid receptor RXR-alpha (Homo sapiens) (UniProt P19793). The description is as above. The following applies: HEK293T RXRa-UAS-bla, beta-lactamase ratio, antagonist mode. The procedure, abridged: as §2
Test [13] can be described thus: qHTS for Inhibitors of ATXN expression: Validation (AID 588378; active means well fitted curve in the direction sought with a large enough effect; an effect the other way counts as inactive or inconclusive; further: on the % scale 0 is the no-effect control and ±100 the full control effect; nearly all actives have a fitted effect of over 75% in size). To be noted: cell-based ATXN2 expression reporter assay, luminescence; series mostly up to 57.1 µM. The procedure, abridged:
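Compounds were pinned onto attached HEK293 cells carrying an ATXN2-firefly luciferase construct and incubated 24 hrs at 37 degrees C. Each well then received a fluorescent viability reagent followed by luciferase substrate for end-point luminescence.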

Test [14] addresses Peroxisome proliferator-activated receptor gamma (Homo sapiens) (UniProt P37231). Nature of the test: qHTS assay for small molecule antagonists of peroxisome proliferator-activated receptor gamma signaling (AID 588537; active means well fitted inhibition curve with a large enough effect in the signal ratio, with a control signal flat, not every such curve was filed as active; the % refers to the signal ratio; further: potency means the concentration at half of the fitted maximal effect). The following applies: HEK293 PPARg-UAS-bla, beta-lactamase ratio, antagonist mode; series mostly up to 76.8 µM. The essentials: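 Antagonist-mode β-lactamase reporter screen run as a titration series. HEK293 PPARγ-UAS-bla cells are stimulated with rosiglitazone (50 nM final) for 16 h, then CCF4 is read at 460/530 nm. Data are scaled between DMSO and rosiglitazone and fitted to the Hill equation.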

For test [15], the target named is Androgen receptor (Homo sapiens) (UniProt P10275). Nature of the test: qHTS assay for small molecule agonists of androgen receptor signaling (AID 588515; active means well fitted curve in the direction sought with a large enough effect in the signal ratio, with a control signal flat; the % refers to the signal ratio; further: on the % scale 0 is the no-effect control and ±100 the full control effect). To be noted: AR-UAS-bla HEK293, beta-lactamase ratio, agonist 16 h; stronger effect = higher value. The procedure, abridged: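 Stimulation of an AR-responsive β-lactamase reporter in GripTite HEK293 cells was measured after 16 h compound exposure at 37 °C, via CCF4 fluorescence after 2 h RT. EC50 from Hill fits, normalized to R1881 at 30 nM.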
Androgen receptor (Homo sapiens), sequence (P10275 whole entry, looked up): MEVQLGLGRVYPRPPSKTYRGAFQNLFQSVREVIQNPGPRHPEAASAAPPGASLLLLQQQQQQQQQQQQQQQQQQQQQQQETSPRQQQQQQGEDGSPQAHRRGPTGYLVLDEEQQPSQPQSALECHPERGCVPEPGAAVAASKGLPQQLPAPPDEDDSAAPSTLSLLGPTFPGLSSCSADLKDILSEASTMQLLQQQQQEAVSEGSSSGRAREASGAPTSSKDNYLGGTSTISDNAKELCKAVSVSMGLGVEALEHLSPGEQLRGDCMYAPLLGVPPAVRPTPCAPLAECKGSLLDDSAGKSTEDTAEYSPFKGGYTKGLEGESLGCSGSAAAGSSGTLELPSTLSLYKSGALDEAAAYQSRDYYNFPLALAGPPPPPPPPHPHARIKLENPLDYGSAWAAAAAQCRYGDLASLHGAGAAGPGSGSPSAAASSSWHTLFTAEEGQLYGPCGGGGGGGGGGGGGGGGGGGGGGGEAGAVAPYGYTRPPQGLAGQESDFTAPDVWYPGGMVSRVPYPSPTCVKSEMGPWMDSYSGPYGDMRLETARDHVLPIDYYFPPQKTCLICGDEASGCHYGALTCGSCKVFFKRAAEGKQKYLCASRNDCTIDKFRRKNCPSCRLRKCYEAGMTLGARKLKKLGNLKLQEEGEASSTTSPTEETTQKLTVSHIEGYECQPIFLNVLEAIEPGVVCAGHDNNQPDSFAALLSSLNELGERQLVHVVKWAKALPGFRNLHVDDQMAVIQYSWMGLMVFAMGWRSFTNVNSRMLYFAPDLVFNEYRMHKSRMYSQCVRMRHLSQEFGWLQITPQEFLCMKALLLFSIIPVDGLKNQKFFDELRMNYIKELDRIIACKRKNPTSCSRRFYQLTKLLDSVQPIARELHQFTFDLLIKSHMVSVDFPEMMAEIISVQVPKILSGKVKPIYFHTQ

The target in test [16] is Peroxisome proliferator-activated receptor gamma (Homo sapiens) (UniProt P37231). Nature of the test: qHTS assay for small molecule agonists of peroxisome proliferator-activated receptor gamma signaling (AID 588536; active means well fitted curve in the direction sought with a large enough effect in the signal ratio, with a control signal flat, not every such curve was filed as active; the % refers to the signal ratio). To be noted: HEK293 PPARg-UAS-bla, beta-lactamase ratio, 16 h, percent of rosiglitazone response, DMSO as zero; series mostly up to 76.7 µM. The essentials: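 Using GeneBLAzer HEK293 cells, response was quantified by CCF4 fluorescence and normalized between basal DMSO (0%) and rosiglitazone 2 uM (100%); curves yielded half-maximal stimulation concentration and efficacy.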
Peroxisome proliferator-activated receptor gamma (Homo sapiens), sequence (P37231 whole entry, looked up): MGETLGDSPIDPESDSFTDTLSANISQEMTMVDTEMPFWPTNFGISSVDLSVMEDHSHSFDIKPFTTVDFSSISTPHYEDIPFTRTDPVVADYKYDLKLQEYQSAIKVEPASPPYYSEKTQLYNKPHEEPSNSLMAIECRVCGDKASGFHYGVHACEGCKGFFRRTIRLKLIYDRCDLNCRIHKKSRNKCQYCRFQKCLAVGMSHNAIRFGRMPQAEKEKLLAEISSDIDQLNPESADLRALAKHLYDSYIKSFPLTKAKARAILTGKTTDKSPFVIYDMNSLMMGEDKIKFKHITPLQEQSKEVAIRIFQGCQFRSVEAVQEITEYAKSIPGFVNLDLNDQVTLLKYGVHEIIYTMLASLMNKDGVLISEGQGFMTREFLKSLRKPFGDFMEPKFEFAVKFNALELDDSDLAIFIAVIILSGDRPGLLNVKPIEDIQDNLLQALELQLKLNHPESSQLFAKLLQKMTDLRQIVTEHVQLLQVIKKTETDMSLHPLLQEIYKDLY

Test [17] deals with Vitamin D3 receptor (Homo sapiens) (UniProt P11473). Description: qHTS assay for small molecule antagonists of vitamin D receptor signaling (AID 588541).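 Further: receptor activated by calcitriol during compound treatment; on the % scale 0 is the no-effect control and ±100 the full control effect.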 To be noted: HEK293T VDR-UAS-bla, beta-lactamase ratio, antagonist mode; series mostly up to 76.7 µM. The procedure, abridged:
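Antagonist-mode beta-lactamase reporter assay: HEK293T VDR-UAS-bla cells were exposed to titrated compound alongside 1-alpha,25-dihydroxyvitamin D3 at 3 nM final for 16 h. Values were normalized to the 50 nM agonist control and DMSO basal, with IC50 and efficacy from Hill equation fits.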

Test [18] has the same target. Nature of the test: qHTS assay for small molecule agonists of vitamin D receptor signaling (AID 588543). The following applies: HEK293T VDR-UAS-bla, beta-lactamase ratio, 16 h; series mostly up to 76.8 µM. The procedure, abridged: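 Reporter cells (HEK293T, VDR-UAS-bla) were seeded in medium with 2% charcoal-stripped serum and incubated 5 h, then compounds in concentration series were added for 16 h at 37 °C. Stimulation was scaled between DMSO basal and 50 nM 1α,25-dihydroxyvitamin D3.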

Each structure is given as a SMILES string. Records with an inconclusive call do not appear. Activity calls are given as the source filed them. Unless noted, the call rests on the fitted dose curve.

DNA dC->dU-editing enzyme APOBEC-3G (Homo sapiens), sequence (Q9HC16 whole entry, looked up): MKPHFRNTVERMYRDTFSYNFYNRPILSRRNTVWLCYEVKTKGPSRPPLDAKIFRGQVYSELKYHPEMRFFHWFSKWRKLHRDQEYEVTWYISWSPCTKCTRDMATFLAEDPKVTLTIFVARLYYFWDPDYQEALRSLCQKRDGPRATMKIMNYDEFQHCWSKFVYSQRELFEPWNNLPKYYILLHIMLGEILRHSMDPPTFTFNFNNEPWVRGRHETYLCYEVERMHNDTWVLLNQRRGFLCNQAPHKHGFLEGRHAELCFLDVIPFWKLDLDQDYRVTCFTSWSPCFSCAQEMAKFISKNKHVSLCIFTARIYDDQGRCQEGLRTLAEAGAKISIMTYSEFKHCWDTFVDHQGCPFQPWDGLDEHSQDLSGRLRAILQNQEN
Glucocorticoid receptor (Homo sapiens), sequence (P04150 whole entry, looked up): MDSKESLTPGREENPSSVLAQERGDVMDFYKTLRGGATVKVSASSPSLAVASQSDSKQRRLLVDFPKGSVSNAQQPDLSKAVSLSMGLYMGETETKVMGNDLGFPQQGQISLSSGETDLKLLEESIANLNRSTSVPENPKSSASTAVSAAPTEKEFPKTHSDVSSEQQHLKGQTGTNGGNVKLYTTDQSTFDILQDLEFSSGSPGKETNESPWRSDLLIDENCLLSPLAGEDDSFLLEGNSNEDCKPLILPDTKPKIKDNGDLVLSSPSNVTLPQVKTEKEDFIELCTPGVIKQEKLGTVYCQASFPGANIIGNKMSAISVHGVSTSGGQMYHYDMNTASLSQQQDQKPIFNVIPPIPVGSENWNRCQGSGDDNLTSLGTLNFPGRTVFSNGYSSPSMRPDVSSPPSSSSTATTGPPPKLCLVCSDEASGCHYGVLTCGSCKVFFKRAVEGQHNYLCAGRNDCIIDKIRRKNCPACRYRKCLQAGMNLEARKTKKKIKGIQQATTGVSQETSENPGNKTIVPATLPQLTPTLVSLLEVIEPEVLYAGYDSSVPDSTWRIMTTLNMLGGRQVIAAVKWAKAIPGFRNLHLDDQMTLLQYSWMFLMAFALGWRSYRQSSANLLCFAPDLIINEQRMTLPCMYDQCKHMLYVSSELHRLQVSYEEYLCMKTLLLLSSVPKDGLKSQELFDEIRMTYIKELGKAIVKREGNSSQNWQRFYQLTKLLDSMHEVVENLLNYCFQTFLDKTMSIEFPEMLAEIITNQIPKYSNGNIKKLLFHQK
Vitamin D3 receptor (Homo sapiens), sequence (P11473 whole entry, looked up): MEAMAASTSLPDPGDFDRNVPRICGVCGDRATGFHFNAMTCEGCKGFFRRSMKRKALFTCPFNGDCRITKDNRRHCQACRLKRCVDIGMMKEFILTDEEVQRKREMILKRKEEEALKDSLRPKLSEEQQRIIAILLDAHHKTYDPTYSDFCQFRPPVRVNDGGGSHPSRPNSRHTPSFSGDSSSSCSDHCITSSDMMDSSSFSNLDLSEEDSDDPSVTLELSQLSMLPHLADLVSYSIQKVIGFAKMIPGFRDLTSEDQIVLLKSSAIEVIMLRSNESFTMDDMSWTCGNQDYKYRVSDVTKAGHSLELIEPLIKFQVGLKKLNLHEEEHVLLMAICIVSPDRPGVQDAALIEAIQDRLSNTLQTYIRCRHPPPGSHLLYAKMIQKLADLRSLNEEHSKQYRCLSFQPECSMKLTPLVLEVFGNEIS
Peroxisome proliferator-activated receptor delta (Homo sapiens), sequence (Q03181 whole entry, looked up): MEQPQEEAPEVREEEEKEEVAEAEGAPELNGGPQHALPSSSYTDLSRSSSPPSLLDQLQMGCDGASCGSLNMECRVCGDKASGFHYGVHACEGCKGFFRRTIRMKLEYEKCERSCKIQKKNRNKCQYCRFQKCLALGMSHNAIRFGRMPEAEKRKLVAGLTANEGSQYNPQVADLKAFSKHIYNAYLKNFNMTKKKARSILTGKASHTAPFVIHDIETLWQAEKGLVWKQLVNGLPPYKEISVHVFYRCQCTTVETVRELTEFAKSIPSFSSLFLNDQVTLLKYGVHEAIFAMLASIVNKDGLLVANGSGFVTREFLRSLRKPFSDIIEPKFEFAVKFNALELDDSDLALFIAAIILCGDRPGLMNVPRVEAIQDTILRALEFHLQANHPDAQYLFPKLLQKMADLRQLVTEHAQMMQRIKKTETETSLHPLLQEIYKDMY
Estrogen receptor (Homo sapiens), sequence (P03372 whole entry, looked up): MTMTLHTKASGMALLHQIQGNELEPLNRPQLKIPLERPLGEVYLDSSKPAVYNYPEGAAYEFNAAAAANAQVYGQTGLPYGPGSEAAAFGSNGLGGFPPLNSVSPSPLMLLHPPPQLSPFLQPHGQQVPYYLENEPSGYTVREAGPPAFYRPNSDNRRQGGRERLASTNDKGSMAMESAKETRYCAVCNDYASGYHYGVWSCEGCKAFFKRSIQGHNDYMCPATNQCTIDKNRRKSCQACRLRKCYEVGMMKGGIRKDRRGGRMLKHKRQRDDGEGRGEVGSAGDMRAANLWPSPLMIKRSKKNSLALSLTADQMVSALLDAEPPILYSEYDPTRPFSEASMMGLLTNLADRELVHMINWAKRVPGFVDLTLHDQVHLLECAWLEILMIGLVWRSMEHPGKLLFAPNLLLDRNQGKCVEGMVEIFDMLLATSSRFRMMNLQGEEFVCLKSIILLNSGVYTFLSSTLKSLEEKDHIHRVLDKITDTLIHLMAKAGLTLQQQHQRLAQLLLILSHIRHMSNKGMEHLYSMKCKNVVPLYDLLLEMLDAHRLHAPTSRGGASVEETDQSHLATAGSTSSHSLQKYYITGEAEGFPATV
Retinoic acid receptor RXR-alpha (Homo sapiens), sequence (P19793 whole entry, looked up): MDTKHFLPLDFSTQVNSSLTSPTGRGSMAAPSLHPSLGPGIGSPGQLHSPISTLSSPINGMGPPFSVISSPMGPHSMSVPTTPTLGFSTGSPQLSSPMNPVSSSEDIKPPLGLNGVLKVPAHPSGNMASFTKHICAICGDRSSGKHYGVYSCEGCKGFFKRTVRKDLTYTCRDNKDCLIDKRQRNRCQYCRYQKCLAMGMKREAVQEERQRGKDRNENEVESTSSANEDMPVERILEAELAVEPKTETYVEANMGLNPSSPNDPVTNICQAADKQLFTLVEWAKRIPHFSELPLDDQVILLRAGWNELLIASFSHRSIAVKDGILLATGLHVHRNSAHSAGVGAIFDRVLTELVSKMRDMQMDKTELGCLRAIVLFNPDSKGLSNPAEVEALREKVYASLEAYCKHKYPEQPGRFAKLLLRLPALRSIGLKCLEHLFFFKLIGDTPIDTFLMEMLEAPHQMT

For the molecule `COc1cc(C[C@H]2C(=O)OC[C@@H]2Cc2ccc(OC)c(OC)c2)ccc1O`, in test [1], the molecule was classed as inactive.
On the same count and under the same terms, the same measure for `COc1ccc2[nH]c(=O)c3c(c2c1)OC(C)(C)C=C3`: “inactive”.
For `O=S(=O)(c1ccccc1)N(CC(F)(F)F)c1ccc(C(O)(C(F)(F)F)C(F)(F)F)cc1`, the Potency entry in [2] was “inactive”. For the same molecule, the Potency in test [3] was 44.7 µM (active); in test [5], 39.8 µM (active); in test [12] it was 12.6 µM (active). Besides, the activation in [4] was 3.66% (inactive). For the same molecule, the max response is -29.6% in [6], -15.6% in test [8] and -56.3% in test [11]. For the same molecule, the outcome in test [7], in test [9] and in test [10] was inactive.
Turning to `NCCCC(=O)O`, the Potency result in [13] is “inactive”. The molecule was classed as inactive in [1].
For the molecule `CC(=O)S[C@@H]1CC2=CC(=O)CC[C@]2(C)[C@H]2CC[C@@]3(C)[C@@H](CC[C@@]34CCC(=O)O4)[C@H]12`, the Potency entry in test [2] was “inactive”. Besides, the activation in [4] is -13.6% (inactive). Moreover, the Potency in test [14] is 39.8 µM (active). For the same molecule, the result in test [10] was inactive.
For the molecule `CN(C)Cc1ccccc1`, the activation in [15] was -4.67% (inactive); in test [4] it was -2.09% (inactive). Besides, the Potency result in [5] and in test [14] was “inactive” each time. In addition, the max response was -30.1% in [6], -2.82% in test [8], -2.86% in test [11] and -1.44% (inactive) in test [12]. For the same molecule, the outcome in [7], in [16], in test [17], in test [9] and in test [10] was inactive.
For `CCCCCCCC/C=C\CCCCCCCC(=O)OC[C@@H](O)[C@H]1OC[C@H](O)[C@H]1O`, the Potency in [2] was 2 µM (active). Further, the Potency entry in [5] was “inactive”. Besides, the max response is -7.22% in test [6], -2.66% in test [8], -8.17% in [11] and -13.5% (inactive) in test [12]. The result in [7], in test [16], in test [17], in test [18], in [9] and in [10] was inactive.
Consider `Cc1ccc(OC[C@H](O)[C@H](C)NC(C)C)c2c1CCC2`, for which the molecule was called inactive in test [1].
